# Source: publication PMC7862700, “An all-to-all approach to the identification of sequence-specific readers for epigenetic DNA modifications on cytosine”
# How the values were obtained:
# Experiment in all cases: DAPPL (digital affinity profiling via proximity ligation, sequencing); 10 mM Tris-HCl pH 7.5, 50 mM NaCl, 1 mM DTT, 4% glycerol, room temperature, 30 min; GST-TFs on glutathione beads, 16-mer random dsDNA library, 0.1% formaldehyde crosslink after washing; high values mean tight binding
# Conditions in all cases: protein: recombinant; tags: N-terminal GST; dsDNA, one strand shown
# [1] = target: T1, FLI1 (Homo sapiens, UniProt Q01543 1-452)
# T1 sequence: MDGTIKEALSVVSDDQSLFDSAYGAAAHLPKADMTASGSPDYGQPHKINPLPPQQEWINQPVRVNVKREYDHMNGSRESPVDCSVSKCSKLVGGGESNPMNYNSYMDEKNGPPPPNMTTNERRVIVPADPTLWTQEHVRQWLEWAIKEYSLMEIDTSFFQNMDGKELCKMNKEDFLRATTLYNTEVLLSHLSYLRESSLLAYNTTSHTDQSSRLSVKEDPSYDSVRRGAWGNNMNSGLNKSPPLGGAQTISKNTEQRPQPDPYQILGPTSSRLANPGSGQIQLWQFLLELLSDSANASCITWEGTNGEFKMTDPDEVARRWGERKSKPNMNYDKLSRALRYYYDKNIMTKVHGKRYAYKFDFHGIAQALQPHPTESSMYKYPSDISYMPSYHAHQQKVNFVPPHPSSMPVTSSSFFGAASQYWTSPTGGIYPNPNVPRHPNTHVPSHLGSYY
# How it was run: (§1)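 Pools were built from human transcription factors expressed in yeast as GST fusions, captured on glutathione beads and DNA-barcoded, along with a tag-only sample. Incubation with 200 nmole of a 16-mer random double-stranded DNA library lasted 30 min at room temperature in Tris/NaCl/DTT/glycerol buffer, and was followed by washing, 0.1% formaldehyde crosslinking, proximity ligation, PCR amplification and Illumina NextSeq500 sequencing. Binding signal is the quotient of each hexamer's read frequency for a factor and its frequency for the tag-only sample.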
# [2] = target: T2, ELK1 (Homo sapiens, UniProt P19419 1-428)
# T2 sequence: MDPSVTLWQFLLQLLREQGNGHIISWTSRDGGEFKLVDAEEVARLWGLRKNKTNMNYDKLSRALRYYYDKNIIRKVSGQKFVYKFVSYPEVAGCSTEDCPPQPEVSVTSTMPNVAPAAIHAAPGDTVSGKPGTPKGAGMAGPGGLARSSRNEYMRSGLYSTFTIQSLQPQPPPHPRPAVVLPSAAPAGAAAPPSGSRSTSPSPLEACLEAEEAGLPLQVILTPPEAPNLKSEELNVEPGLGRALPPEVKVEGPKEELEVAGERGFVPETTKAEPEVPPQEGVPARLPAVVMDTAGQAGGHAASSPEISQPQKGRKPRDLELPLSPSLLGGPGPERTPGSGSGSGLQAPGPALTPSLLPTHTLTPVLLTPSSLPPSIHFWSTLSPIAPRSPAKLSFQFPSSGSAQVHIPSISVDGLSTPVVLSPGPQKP
# How it was run: as §1
# [3] = target: T3, GABPA (Homo sapiens, UniProt Q06546 1-454)
# T3 sequence: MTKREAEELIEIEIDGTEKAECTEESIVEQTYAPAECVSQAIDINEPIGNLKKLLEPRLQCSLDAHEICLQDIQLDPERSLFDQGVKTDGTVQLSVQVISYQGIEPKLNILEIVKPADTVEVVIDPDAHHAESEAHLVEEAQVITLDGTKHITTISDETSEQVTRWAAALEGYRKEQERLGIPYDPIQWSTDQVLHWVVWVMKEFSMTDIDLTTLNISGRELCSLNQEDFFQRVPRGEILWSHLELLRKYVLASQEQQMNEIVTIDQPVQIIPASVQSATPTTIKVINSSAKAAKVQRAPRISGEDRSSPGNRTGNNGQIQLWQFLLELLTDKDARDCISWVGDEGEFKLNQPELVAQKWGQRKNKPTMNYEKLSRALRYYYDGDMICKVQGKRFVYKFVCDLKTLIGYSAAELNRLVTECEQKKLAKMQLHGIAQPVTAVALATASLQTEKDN
# How it was run: as §1
# [4] = target: T4, ERG (Homo sapiens, UniProt P11308 1-479)
# T4 sequence: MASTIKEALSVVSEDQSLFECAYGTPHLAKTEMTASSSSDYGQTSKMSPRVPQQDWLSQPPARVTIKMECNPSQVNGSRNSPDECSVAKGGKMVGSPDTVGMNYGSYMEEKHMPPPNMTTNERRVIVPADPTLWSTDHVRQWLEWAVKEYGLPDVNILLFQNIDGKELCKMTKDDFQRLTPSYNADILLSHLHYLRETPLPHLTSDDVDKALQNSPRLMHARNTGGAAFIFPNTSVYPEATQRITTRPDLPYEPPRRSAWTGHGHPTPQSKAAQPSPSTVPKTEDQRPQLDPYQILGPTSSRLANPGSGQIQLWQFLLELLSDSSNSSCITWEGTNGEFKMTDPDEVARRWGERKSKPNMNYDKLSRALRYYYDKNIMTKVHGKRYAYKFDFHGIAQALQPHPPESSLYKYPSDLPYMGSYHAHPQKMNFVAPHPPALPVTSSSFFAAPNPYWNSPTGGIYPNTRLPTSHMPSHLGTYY
# How it was run: as §1
# [5] = target: ELF1 (Homo sapiens, UniProt P32519 1-619)
# Sequence of ELF1 (P32519 whole entry): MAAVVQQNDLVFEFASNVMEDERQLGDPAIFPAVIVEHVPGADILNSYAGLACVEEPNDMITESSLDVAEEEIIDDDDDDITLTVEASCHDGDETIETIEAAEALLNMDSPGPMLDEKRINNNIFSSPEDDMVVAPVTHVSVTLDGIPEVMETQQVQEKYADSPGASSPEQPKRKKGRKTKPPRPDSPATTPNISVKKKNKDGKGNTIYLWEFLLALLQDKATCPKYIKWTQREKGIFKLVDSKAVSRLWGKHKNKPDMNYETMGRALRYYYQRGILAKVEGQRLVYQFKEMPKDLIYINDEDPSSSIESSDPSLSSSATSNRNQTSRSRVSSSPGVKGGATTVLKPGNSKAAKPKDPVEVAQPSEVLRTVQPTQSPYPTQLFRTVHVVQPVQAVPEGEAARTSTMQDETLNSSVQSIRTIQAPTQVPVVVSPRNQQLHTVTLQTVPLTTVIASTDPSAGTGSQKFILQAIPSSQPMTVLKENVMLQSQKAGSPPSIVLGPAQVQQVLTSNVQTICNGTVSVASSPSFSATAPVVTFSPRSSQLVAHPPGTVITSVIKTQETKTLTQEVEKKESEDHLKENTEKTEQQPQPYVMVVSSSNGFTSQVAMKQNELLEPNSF
# How it was run: as §1
# [6] = target: T5, EHF (Homo sapiens, UniProt Q9NZC4 1-300)
# T5 sequence: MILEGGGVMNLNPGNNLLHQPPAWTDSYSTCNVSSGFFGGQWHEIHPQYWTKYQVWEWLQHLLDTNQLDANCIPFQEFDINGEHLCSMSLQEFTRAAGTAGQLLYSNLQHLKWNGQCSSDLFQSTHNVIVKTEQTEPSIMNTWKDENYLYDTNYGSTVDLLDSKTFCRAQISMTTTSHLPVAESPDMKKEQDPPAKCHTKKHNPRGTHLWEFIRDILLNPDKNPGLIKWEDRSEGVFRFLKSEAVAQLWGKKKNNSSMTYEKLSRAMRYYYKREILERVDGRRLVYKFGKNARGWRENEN
# How it was run: as §1
# [7] = target: SPI1 (Homo sapiens, UniProt P17947 1-270)
# How it was run: as §1
# [8] = target: SPIB (Homo sapiens, UniProt Q01892 1-262)
# Sequence of SPIB (Q01892 whole entry): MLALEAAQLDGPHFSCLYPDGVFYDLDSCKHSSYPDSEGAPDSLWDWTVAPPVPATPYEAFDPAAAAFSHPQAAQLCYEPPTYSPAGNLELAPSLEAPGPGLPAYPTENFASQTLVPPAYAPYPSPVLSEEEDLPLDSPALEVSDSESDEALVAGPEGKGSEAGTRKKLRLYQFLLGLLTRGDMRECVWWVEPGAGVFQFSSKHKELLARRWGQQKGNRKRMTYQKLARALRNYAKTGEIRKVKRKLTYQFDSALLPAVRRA
# How it was run: as §1
# [9] = target: T6, ELK3 (Homo sapiens, UniProt P41970 1-407)
# T6 sequence: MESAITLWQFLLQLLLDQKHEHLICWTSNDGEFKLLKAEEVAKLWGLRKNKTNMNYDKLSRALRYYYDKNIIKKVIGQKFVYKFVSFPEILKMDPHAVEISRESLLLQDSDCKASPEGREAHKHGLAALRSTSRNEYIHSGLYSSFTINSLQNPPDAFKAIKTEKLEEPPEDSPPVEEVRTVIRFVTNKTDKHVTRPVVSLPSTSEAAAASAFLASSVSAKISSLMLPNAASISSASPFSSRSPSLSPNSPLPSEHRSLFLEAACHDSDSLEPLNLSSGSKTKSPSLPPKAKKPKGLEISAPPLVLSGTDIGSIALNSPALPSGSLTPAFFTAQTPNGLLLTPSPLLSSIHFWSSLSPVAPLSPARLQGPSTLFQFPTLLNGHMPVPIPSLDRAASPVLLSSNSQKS
# How it was run: as §1
Sequence,binding signal [1],binding signal [2],binding signal [3],binding signal [4],binding signal [5],binding signal [6],binding signal [7],binding signal [8],binding signal [9]
TGATCC,"1.28 fold enrichment (6-mer frequency, TF over GST control)","1.32 fold enrichment (6-mer frequency, TF over GST control)","1.44 fold enrichment (6-mer frequency, TF over GST control)","1.29 fold enrichment (6-mer frequency, TF over GST control)","1.26 fold enrichment (6-mer frequency, TF over GST control)","1.2 fold enrichment (6-mer frequency, TF over GST control)","1.21 fold enrichment (6-mer frequency, TF over GST control)","1.37 fold enrichment (6-mer frequency, TF over GST control)","1.18 fold enrichment (6-mer frequency, TF over GST control)"
CTGGCA,"1.33 fold enrichment (6-mer frequency, TF over GST control)","1.28 fold enrichment (6-mer frequency, TF over GST control)","1.39 fold enrichment (6-mer frequency, TF over GST control)","1.2 fold enrichment (6-mer frequency, TF over GST control)","1.26 fold enrichment (6-mer frequency, TF over GST control)","1.23 fold enrichment (6-mer frequency, TF over GST control)","1.22 fold enrichment (6-mer frequency, TF over GST control)","1.29 fold enrichment (6-mer frequency, TF over GST control)","1.43 fold enrichment (6-mer frequency, TF over GST control)"
ACGATA,"1.19 fold enrichment (6-mer frequency, TF over GST control)","1.12 fold enrichment (6-mer frequency, TF over GST control)","1.23 fold enrichment (6-mer frequency, TF over GST control)","1.14 fold enrichment (6-mer frequency, TF over GST control)","1.19 fold enrichment (6-mer frequency, TF over GST control)","1.15 fold enrichment (6-mer frequency, TF over GST control)","1.09 fold enrichment (6-mer frequency, TF over GST control)","1.23 fold enrichment (6-mer frequency, TF over GST control)","1.16 fold enrichment (6-mer frequency, TF over GST control)"
ACTCCT,"1.67 fold enrichment (6-mer frequency, TF over GST control)","1.55 fold enrichment (6-mer frequency, TF over GST control)","1.45 fold enrichment (6-mer frequency, TF over GST control)","1.45 fold enrichment (6-mer frequency, TF over GST control)","1.57 fold enrichment (6-mer frequency, TF over GST control)","1.52 fold enrichment (6-mer frequency, TF over GST control)","1.42 fold enrichment (6-mer frequency, TF over GST control)","1.57 fold enrichment (6-mer frequency, TF over GST control)","1.5 fold enrichment (6-mer frequency, TF over GST control)"
CCTCTC,"1.51 fold enrichment (6-mer frequency, TF over GST control)","1.39 fold enrichment (6-mer frequency, TF over GST control)","1.37 fold enrichment (6-mer frequency, TF over GST control)","1.37 fold enrichment (6-mer frequency, TF over GST control)","1.43 fold enrichment (6-mer frequency, TF over GST control)","1.34 fold enrichment (6-mer frequency, TF over GST control)","1.39 fold enrichment (6-mer frequency, TF over GST control)","1.44 fold enrichment (6-mer frequency, TF over GST control)","1.44 fold enrichment (6-mer frequency, TF over GST control)"
GCCTCC,"1.29 fold enrichment (6-mer frequency, TF over GST control)","1.34 fold enrichment (6-mer frequency, TF over GST control)","1.23 fold enrichment (6-mer frequency, TF over GST control)","1.33 fold enrichment (6-mer frequency, TF over GST control)","1.27 fold enrichment (6-mer frequency, TF over GST control)","1.31 fold enrichment (6-mer frequency, TF over GST control)","1.38 fold enrichment (6-mer frequency, TF over GST control)","1.29 fold enrichment (6-mer frequency, TF over GST control)","1.33 fold enrichment (6-mer frequency, TF over GST control)"
GGATAT,"1.61 fold enrichment (6-mer frequency, TF over GST control)","1.65 fold enrichment (6-mer frequency, TF over GST control)","1.45 fold enrichment (6-mer frequency, TF over GST control)","2 fold enrichment (6-mer frequency, TF over GST control)","1.48 fold enrichment (6-mer frequency, TF over GST control)","1.55 fold enrichment (6-mer frequency, TF over GST control)","1.37 fold enrichment (6-mer frequency, TF over GST control)","1.58 fold enrichment (6-mer frequency, TF over GST control)","1.55 fold enrichment (6-mer frequency, TF over GST control)"
